# Screening data as filed in PubChem.
# Avidin fluor – compound fluoresces at 488/530 nm on avidin beads | compound fluorescence 488/530 nm, flow cytometry; hits give high values | 220,000 tested, 0.38% active | fluorescence (KMESF) at 10 µM | AID 1775; in the data active = fluorescence above about 47
# RGS16-Gao HTS – modulates binding between human RGS16 and Galphao; bead-based flow cytometry RGS16-Galphao binding, fluorescence; actives lie on both sides; binding response (% of control), % at 10 µM; 220,000 tested, 0.38% active; call rule not given here;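 note: Galphao activated by GDP with aluminum fluoride before binding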
# Target sequence (O15492 whole entry, looked up): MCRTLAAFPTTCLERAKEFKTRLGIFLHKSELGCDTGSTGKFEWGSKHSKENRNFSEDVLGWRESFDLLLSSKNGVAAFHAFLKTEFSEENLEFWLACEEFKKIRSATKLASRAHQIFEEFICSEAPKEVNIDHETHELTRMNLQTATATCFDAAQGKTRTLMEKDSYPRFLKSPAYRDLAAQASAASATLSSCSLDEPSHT
# Target sequence (P09471 whole entry, looked up): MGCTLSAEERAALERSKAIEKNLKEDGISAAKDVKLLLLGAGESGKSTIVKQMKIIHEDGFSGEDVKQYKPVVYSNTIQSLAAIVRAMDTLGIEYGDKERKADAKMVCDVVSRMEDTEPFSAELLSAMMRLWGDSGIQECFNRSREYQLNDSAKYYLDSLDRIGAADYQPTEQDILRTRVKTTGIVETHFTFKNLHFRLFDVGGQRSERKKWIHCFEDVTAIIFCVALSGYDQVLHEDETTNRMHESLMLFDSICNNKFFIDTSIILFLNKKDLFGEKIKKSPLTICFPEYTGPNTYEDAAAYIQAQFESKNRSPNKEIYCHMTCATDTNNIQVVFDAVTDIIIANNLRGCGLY
# RGS7-Gao – regulators of human RGS7-Galphao interaction | P09471 | 220,000 tested, 0.35% active | Multiplexed bead flow cytometry, RGS7-Galphao binding; actives lie on both sides | binding response (% of control), % at 10 µM; in the data active = binding response below about 49% or above about 150%; inconclusive = no clear call, values can overlap the other calls; inactive = in between;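 note: fluorescent Galphao held in activated GDP-AlF4 state binding bead-coupled RGS7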
# RGS8-Gao reg – modulates binding of RGS8 to human Galphao | P09471 | multiplexed bead flow cytometry; actives lie on both sides | response (percent of control binding), % at 10 µM | 220,000 tested, 0.34% active; in the data active = response below about 60% or above about 140%; inactive = in between;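 note: Galphao activated as the GDP aluminium fluoride complex binding bead-coupled RGS8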
# RGS4-Gao reg – modulates binding of RGS4 to human Galphao; 220,000 tested, 0.33% active; Multiplexed bead flow cytometry; actives lie on both sides; AID 1415; binding response (% of control), % at 10 µM; in the data active = binding response below about 49% or above about 150%; inactive = in between;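 note: fluorescent Galphao activated with aluminum fluoride binding bead-coupled RGS4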
# GSH fluor – compound fluoresces at 488/530 nm on GSH beads; GSH beads flow cytometry, compound fluorescence 488/530 nm; hits give high values; fluorescence (KMESF) at 10 µM; 190,000 tested, 0.25% active; in the data active = fluorescence above about 89;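 note: glutathione beads carrying GST-tagged Bcl family fusion proteins plus one bare bead set; values are compound well signal with DMSO vehicle wells as background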
# * = called active by the depositor; ? = inconclusive; . = no result given; [ ] = another dose, or the depositor's remark. This is a sample that favours compounds with a hit; in the whole collection about 1.2% have one here.
SMILES,Avidin fluor,RGS16-Gao HTS,RGS7-Gao,RGS8-Gao reg,RGS4-Gao reg,GSH fluor
CN(C)c1nc(SCC#N)nc(N(C)C)n1,59*,106,115,101,106,26
CC(=O)Oc1ccc2c(c1)Oc1cc(OC(C)=O)ccc1C21OC(=O)c2ccccc21,399*,888*[activator],628*[activator],165*[activator],581*[activator],200*
O=C1CC(=O)CC(c2ccccc2)C1,9,110,96,100,102,17
CCc1nc2sc(C)c(C)c2c(=O)n1CCO,52*,141,120,105,130,28
CC(C)C(=O)NC(NC1CCS(=O)(=O)C1)C(Cl)(Cl)Cl (centres undefined),14,107,113,110,100,21
Cc1sc(NC(=O)c2cccs2)c(C(=O)OC(C)C)c1C,5,108,105,106,110,102*
COc1ccc(Br)cc1CNCCSc1nnnn1C,8,98,97,99,102,253*
Cn1c(=O)[nH]c(=O)c2[nH]c(NCCCN3CCOCC3)nc21,48*,121,105,95,109,26
CC(C)=CC(=O)OCC(=O)Nc1ccccc1Cl,7,99,101,98,98,266*
CCOC(=O)C(=CNc1cc(C(F)(F)F)ccc1N1CCOCC1)C(=O)OCC,7,114,?,110,117,.
O=c1cc(CN2CCN(c3ccccc3O)CC2)nc2sccn12,7,94,91,97,92,255*
Cc1sc2ncn(CC(=O)NCCCC(=O)N3CCN(c4ncccn4)CC3)c(=O)c2c1C,52*,136,135,102,117,5
O=C(c1cc2c(ccc3ccccc32)o1)N1CCN(c2ncc(C(F)(F)F)cc2Cl)CC1,8,104,100,100,102,277*
NC(N)=N/N=C/c1ccc(Br)cc1,11,100,101,104,99,14
CC(C)Cn1c(=O)c2c(nc3n2CCCN3CCc2ccccc2)n(C)c1=O,5,52,96,86,98,257*
COc1ccc(-c2nnc(N(C)C(=O)C3CCCO3)s2)cc1 (centres undefined),20,111,104,104,104,22
CCc1ccc(OCc2nnc(SCCN3CCOCC3)n2C)cc1,9,106,104,103,99,260*
CCCc1nnc(NC(=O)c2ccncc2)s1,3,-1,92,91,83,239*
CSc1nc2ccc(S(=O)(=O)N3CCCCC3)cc2s1,50*,107,107,103,106,24
COc1cc(C2/C(=C(/O)c3ccc(OCC(C)C)cc3)C(=O)C(=O)N2CCN(C)C)ccc1O (centres undefined),8,142,113,117,121,262*
COc1cc2c3nnc(-c4ccc(F)cc4)c-3cn(Cc3cccc(F)c3)c2cc1OC,19,106,91,103,89,90*
CCOc1cccc(/C(O)=C2/C(=O)C(=O)N(Cc3cccnc3)C2c2ccco2)c1 (centres undefined),58*,100,121,100,103,7
CN(C(=O)c1cc2nc(-c3ccco3)cc(C(F)(F)F)n2n1)C1CCCCC1,5,35,35*,47*,39*,31
Cc1nn(CC#N)c(=O)n1-c1ccccc1,7,97,98,98,99,262*
COc1ccccc1N(CCN1C(=O)c2cccc3cccc(c23)C1=O)C(=O)c1ccncc1,9,100,79,104,100,16
SMILES,Avidin fluor,RGS16-Gao HTS,RGS7-Gao,RGS8-Gao reg,RGS4-Gao reg,GSH fluor
Cc1cccc(C2(c3cccc(C)c3)CC2C(=O)Nc2ccc([N+](=O)[O-])cc2O)c1 (centres undefined),15,101,101,101,101,13
Cc1c(C(=O)N/N=C/c2ccncc2)no[n+]1[O-],10,103,101,107,101,24
CCN(CC)CCn1c(=N)n(CC(O)COc2ccccc2)c2ccccc21 (centres undefined),51*,87,?,91,113,.
CNc1nc2cccnc2s1,17,89,?,100,94,.
O=C(NCC1CCCO1)c1cccnc1Nc1ccccc1F (centres undefined),52*,100,112,105,107,15
Cc1cc(NC(=O)CSc2nncn2N)no1,9,101,102,103,105,24
O=C(c1ccc(Br)cc1)N(c1ccccn1)C1CCCCC1,7,98,?,101,99,.
CC(C)CNC(=O)c1ccccc1NC(=O)c1ccc(CN2CCOCC2)cc1,48*,102,102,102,97,19
Cc1nn(C(C)C(=O)N2CCN(c3ccccn3)CC2)c(=O)c2cc3occc3n12 (centres undefined),47*,125,110,106,107,18
Cc1cccn2c(=O)c(C=O)c(NCc3ccccc3)nc12,6,103,?,104,102,.
Cc1onc(-c2c(Cl)cccc2Cl)c1NC(=O)N(C)N,49*,131,?,106,135,.
CC(c1ccccc1)n1c(-c2cccs2)nc2c(c(=O)c3ccccc3n2C)c1=O (centres undefined),.,97,?,98,98,.
COc1ccc(-c2nc(-c3ccccc3)nc(N3CCN(C)CC3)c2C#N)cc1,51*,109,97,106,102,13
COc1cc(/C=C2\SC(=O)N(CCNC(=O)c3sc4cc(F)ccc4c3Cl)C2=O)cc(OC)c1OC,5,103,101,98,96,21
CCc1c(C)sc(NC(=O)C2CCCO2)c1C#N (centres undefined),3,32,76,69,66,139*
CCc1cccc(C)c1NC(=O)C1CCCO1 (centres undefined),5,65,112,105,114,251*
Cc1ccc(C(=O)NC2c3ccccc3-c3ccccc32)cc1,60*,99,143,100,107,19
CC1=NN(C(C#N)c2ccc([N+](=O)[O-])cc2)C(C)(C)C1 (centres undefined),8,122,?,106,108,.
Cc1nnc(Cl)c2nn(-c3ccccc3F)c(C)c12,4,105,103,101,102,8
O=C(COc1ncnc2ccccc12)N1CCN(S(=O)(=O)c2ccccc2)CC1,12,89,99,99,98,21
O=C(CCN1CCCCC1)Nc1ccc(Br)cc1,49*,103,108,102,104,20
COc1cc(CC(=O)Nc2ccccc2N2CCCCC2)cc(OC)c1OC,24,102,101,102,101,18
COc1ccc(Cn2c(=O)[nH]c3cc(C(=O)NCCCOC(C)C)ccc3c2=O)cc1,10,104,99,101,98,26
Cc1c(C(=O)OCC(=O)N2c3ccccc3CC2C)oc2ccccc12 (centres undefined),95*,104,135,98,104,11
Cc1c(Cc2ccc3c(c2)OCO3)sc(NC(=O)c2ccc3ccccc3c2)c1C(N)=O,1,11*,35*,29*,20*,13
